From paper PMC7862700, “An all-to-all approach to the identification of sequence-specific readers for epigenetic DNA modifications on cytosine”

Tests used:
Assay in all cases: DAPPL (digital affinity profiling via proximity ligation, sequencing); 10 mM Tris-HCl pH 7.5, 50 mM NaCl, 1 mM DTT, 4% glycerol, room temperature, 30 min; GST-TFs on glutathione beads, 16-mer random dsDNA library, 0.1% formaldehyde crosslink after washing; high values mean tight binding
FEV = target: T1, FEV (Homo sapiens, UniProt Q99581 1-238); details: protein: recombinant; tags: N-terminal GST; dsDNA, one strand shown
T1 sequence: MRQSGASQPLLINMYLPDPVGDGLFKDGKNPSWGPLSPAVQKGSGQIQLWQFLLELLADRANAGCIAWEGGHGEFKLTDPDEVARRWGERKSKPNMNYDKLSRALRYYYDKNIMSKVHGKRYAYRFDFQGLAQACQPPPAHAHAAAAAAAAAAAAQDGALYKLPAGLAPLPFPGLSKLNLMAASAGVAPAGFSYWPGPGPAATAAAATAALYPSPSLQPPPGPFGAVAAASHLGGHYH
Method in brief: (§1)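 Sequencing on an Illumina NextSeq500 followed washing, crosslinking with 0.1% formaldehyde, proximity ligation (BsaI/T4 ligase, 1 h, 37 °C) and PCR amplification of pools that had been incubated for 30 min at room temperature with 200 nmole of a random double-stranded 16-mer DNA library in Tris/NaCl/DTT/glycerol buffer. Each pool held DNA-barcoded human transcription factors, expressed in yeast as GST fusions and captured on glutathione beads, plus a tag-only sample. Binding signal is a hexamer's read frequency for a factor divided by its frequency in the tag-only sample.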

ETV5 = ETV5 (Homo sapiens, UniProt P41161 1-510); details: protein: recombinant; tags: N-terminal GST; dsDNA, one strand shown
Method in brief: as §1

HSF1 = HSF1 (Homo sapiens, UniProt Q00613 1-529); details: protein: recombinant; tags: N-terminal GST; chain copies: 3; dsDNA, one strand shown
Method in brief: as §1

SPIC = target: T2, SPIC (Homo sapiens, UniProt Q8N5J4 1-248); details: protein: recombinant; tags: N-terminal GST; dsDNA, one strand shown
T2 sequence: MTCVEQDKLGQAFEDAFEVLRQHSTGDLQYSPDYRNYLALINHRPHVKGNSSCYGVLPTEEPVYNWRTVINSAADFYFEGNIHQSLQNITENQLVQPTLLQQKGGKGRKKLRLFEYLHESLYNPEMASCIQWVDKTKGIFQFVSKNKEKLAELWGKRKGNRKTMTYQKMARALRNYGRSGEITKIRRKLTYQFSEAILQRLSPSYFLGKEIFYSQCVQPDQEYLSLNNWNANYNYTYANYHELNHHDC
Method in brief: as §1

ELF4 = ELF4 (Homo sapiens, UniProt Q99607 1-663); details: protein: recombinant; tags: N-terminal GST; dsDNA, one strand shown
Method in brief: as §1

ELK4 = target: T3, ELK4 (Homo sapiens, UniProt P28324-2 1-405); details: protein: recombinant; tags: N-terminal GST; dsDNA, one strand shown
T3 sequence: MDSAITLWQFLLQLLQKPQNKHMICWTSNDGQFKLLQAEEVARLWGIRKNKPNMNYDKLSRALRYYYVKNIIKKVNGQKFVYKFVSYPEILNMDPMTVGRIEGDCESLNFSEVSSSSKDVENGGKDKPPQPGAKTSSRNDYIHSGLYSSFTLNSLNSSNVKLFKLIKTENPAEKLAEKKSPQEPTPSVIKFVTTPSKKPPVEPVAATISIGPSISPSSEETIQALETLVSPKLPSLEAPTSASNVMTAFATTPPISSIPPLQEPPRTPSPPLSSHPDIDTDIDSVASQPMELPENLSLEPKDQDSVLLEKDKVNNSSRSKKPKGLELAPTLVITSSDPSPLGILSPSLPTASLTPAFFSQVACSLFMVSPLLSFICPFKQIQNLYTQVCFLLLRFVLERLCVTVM
Method in brief: as §1

ETV2 = target: T4, ETV2 (Homo sapiens, UniProt O00321 1-342); details: protein: recombinant; tags: N-terminal GST; dsDNA, one strand shown
T4 sequence: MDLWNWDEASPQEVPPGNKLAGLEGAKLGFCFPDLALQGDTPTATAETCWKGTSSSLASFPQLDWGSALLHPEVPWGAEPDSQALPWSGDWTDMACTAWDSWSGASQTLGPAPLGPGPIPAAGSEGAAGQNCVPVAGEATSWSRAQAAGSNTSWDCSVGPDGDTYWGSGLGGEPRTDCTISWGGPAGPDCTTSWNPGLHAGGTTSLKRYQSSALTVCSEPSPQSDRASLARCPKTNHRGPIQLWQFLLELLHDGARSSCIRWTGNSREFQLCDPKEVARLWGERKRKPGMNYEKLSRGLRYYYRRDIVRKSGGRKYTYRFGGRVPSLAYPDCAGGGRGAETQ
Method in brief: as §1

ELF3 = target: T5, ELF3 (Homo sapiens, UniProt P78545 1-371); details: protein: recombinant; tags: N-terminal GST; dsDNA, one strand shown
T5 sequence: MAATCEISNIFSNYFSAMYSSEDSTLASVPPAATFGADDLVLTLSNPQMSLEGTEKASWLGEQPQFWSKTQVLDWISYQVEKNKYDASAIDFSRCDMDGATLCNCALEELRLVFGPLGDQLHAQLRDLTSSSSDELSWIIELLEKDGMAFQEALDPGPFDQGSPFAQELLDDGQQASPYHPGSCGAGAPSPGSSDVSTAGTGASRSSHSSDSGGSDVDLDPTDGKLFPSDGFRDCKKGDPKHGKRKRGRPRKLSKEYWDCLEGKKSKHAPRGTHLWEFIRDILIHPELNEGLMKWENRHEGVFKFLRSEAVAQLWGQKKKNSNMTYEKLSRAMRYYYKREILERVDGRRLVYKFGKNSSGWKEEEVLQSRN
Method in brief: as §1

CRX = CRX (Homo sapiens, UniProt O43186 1-299); details: protein: recombinant; tags: N-terminal GST; dsDNA, one strand shown
Method in brief: as §1

ETV1 = ETV1 (Homo sapiens, UniProt P50549 1-477); details: protein: recombinant; tags: N-terminal GST; dsDNA, one strand shown
Method in brief: as §1

ERF = target: T6, ERF (Homo sapiens, UniProt P50548 1-548); details: protein: recombinant; tags: N-terminal GST; dsDNA, one strand shown
T6 sequence: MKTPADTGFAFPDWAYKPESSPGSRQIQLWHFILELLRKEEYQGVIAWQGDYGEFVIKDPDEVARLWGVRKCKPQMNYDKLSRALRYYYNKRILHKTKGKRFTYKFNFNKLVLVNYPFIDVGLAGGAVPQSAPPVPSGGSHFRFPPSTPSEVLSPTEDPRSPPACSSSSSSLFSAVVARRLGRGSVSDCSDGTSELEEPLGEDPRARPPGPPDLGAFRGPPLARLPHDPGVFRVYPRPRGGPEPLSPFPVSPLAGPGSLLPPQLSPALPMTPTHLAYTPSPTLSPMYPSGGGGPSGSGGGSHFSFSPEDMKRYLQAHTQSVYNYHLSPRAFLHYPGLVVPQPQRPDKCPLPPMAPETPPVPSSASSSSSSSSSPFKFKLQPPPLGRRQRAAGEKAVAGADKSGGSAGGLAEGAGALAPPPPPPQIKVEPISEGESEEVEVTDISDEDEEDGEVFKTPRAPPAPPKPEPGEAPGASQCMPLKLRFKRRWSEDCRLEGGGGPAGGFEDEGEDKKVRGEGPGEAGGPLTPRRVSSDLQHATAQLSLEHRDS
Method in brief: as §1

ETV3L = target: T7, ETV3L (Homo sapiens, UniProt Q6ZN32 1-361); details: protein: recombinant; tags: N-terminal GST; dsDNA, one strand shown
T7 sequence: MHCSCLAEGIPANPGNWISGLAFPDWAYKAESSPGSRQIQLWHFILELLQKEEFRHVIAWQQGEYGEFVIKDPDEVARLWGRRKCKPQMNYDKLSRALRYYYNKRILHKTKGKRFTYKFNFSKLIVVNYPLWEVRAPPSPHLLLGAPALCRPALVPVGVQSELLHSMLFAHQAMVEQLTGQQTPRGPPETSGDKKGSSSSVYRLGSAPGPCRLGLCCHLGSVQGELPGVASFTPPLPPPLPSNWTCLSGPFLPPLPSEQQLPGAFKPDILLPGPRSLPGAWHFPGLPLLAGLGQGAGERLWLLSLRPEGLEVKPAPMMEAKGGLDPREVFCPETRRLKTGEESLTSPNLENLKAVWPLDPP
Method in brief: as §1

ETS2 = target: T8, ETS2 (Homo sapiens, UniProt P15036 1-469); details: protein: recombinant; tags: N-terminal GST; dsDNA, one strand shown
T8 sequence: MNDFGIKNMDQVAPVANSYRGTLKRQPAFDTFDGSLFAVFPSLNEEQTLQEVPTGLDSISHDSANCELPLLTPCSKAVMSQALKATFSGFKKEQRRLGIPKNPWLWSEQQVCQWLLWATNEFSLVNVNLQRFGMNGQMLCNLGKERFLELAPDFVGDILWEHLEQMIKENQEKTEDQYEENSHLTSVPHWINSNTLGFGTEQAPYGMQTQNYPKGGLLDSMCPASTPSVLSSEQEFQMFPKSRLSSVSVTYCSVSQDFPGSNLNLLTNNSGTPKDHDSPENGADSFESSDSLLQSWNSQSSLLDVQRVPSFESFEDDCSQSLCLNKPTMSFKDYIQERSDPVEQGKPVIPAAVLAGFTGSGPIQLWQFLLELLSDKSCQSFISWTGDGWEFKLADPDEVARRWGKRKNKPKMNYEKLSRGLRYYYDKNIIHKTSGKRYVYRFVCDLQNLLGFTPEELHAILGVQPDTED
Method in brief: as §1

SPDEF = target: T9, SPDEF (Homo sapiens, UniProt O95238 1-335); details: protein: recombinant; tags: N-terminal GST; dsDNA, one strand shown
T9 sequence: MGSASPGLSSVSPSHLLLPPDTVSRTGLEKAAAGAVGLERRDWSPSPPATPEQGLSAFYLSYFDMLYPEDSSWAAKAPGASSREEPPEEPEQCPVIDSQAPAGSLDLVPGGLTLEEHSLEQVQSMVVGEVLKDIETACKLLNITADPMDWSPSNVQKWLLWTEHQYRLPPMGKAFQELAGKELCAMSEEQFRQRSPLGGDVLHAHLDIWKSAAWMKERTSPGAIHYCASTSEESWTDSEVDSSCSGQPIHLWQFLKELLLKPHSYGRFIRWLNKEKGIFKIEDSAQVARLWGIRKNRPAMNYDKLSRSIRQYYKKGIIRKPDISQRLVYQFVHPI
Method in brief: as §1

ETV7 = target: T10, ETV7 (Homo sapiens, UniProt Q9Y603 1-341); details: protein: recombinant; tags: N-terminal GST; dsDNA, one strand shown
T10 sequence: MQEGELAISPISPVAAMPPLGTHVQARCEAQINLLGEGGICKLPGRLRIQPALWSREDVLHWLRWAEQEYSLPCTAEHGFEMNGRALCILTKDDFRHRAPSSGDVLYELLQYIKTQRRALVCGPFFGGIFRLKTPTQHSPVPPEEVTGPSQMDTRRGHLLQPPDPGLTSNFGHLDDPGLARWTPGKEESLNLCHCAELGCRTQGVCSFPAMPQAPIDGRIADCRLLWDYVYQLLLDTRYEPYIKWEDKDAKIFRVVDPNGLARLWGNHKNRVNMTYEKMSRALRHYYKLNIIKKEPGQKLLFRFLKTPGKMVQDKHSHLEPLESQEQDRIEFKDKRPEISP
Method in brief: as §1

ELF5 = target: T11, ELF5 (Homo sapiens, UniProt Q9UKW6-2 1-255); details: protein: recombinant; tags: N-terminal GST; dsDNA, one strand shown
T11 sequence: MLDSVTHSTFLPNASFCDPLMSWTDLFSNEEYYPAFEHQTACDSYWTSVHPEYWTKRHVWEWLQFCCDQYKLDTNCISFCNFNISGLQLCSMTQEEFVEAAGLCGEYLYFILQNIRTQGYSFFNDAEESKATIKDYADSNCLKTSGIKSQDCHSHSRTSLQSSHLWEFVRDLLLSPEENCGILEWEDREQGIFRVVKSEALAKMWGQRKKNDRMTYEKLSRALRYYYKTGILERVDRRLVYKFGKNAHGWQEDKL
Method in brief: as §1

ETV3 = target: T12, ETV3 (Homo sapiens, UniProt P41162-2 1-143); details: protein: recombinant; tags: N-terminal GST; dsDNA, one strand shown
T12 sequence: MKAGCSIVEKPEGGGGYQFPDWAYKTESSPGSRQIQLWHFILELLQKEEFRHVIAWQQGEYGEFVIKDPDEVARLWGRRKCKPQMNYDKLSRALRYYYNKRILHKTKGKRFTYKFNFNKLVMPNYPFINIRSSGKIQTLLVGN
Method in brief: as §1

ETV6 = ETV6 (Homo sapiens, UniProt P41212 1-452); details: protein: recombinant; tags: N-terminal GST; dsDNA, one strand shown
Method in brief: as §1

Chain of ETV6 (P41212 whole entry): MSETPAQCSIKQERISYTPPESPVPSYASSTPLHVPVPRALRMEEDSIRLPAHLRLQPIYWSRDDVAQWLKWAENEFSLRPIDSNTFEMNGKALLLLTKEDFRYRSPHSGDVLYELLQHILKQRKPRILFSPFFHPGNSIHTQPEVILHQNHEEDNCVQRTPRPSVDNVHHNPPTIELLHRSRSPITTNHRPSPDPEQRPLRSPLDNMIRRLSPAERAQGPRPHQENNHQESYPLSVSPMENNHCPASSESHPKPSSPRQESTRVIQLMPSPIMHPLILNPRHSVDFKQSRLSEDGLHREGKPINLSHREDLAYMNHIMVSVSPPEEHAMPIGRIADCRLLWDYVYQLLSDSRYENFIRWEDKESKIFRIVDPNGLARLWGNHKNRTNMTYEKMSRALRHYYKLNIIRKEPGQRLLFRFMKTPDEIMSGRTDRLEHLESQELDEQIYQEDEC
Chain of CRX (O43186 whole entry): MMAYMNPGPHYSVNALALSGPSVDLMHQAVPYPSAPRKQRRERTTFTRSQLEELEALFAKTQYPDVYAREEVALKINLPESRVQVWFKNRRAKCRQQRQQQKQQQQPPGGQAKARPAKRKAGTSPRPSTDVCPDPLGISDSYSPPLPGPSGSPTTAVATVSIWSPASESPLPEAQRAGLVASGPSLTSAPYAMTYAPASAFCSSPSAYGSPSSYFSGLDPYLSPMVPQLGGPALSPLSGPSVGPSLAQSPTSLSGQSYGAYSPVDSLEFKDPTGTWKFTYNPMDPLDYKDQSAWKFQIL
Chain of HSF1 (Q00613 whole entry): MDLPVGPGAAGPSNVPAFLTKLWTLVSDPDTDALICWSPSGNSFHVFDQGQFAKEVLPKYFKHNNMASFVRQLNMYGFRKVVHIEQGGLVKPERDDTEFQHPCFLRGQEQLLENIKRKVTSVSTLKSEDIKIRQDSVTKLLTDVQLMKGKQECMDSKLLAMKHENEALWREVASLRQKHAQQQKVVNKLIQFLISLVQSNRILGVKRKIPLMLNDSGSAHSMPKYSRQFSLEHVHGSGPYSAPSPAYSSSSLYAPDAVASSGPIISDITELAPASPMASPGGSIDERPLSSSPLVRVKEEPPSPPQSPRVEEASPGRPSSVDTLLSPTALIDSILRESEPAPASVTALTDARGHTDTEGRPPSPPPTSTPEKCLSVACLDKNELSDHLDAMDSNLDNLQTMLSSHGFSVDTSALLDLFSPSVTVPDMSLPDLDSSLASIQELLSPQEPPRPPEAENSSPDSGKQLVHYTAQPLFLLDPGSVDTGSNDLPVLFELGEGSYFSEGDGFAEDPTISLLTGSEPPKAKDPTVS
Chain of ETV1 (P50549 whole entry): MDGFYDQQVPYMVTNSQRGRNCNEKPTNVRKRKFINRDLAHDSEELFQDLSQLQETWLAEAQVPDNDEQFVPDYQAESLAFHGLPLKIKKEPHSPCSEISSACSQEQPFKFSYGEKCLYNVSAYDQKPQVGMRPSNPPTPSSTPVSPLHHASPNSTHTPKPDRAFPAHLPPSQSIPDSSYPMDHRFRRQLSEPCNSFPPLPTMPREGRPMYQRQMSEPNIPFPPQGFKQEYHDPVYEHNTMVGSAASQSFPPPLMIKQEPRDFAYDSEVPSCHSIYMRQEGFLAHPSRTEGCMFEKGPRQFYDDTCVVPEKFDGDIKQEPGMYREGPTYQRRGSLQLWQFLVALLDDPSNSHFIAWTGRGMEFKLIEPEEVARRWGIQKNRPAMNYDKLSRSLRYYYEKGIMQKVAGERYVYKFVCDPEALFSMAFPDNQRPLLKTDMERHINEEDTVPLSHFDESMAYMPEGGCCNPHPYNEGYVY
Chain of ETV5 (P41161 whole entry): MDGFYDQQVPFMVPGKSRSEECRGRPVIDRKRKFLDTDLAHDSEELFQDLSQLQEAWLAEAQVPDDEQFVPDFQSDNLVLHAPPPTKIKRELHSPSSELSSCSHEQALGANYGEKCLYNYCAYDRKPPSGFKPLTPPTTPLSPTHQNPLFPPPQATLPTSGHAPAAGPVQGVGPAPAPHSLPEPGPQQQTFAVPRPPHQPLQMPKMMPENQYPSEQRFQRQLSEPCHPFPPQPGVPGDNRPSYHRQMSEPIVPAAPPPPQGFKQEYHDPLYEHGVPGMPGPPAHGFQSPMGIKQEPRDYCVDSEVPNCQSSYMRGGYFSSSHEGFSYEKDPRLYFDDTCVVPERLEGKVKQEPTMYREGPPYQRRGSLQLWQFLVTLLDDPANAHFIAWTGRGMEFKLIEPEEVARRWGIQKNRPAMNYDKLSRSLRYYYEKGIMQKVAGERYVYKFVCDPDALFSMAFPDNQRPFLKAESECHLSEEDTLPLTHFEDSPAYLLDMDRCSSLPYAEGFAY
Chain of ELF4 (Q99607 whole entry): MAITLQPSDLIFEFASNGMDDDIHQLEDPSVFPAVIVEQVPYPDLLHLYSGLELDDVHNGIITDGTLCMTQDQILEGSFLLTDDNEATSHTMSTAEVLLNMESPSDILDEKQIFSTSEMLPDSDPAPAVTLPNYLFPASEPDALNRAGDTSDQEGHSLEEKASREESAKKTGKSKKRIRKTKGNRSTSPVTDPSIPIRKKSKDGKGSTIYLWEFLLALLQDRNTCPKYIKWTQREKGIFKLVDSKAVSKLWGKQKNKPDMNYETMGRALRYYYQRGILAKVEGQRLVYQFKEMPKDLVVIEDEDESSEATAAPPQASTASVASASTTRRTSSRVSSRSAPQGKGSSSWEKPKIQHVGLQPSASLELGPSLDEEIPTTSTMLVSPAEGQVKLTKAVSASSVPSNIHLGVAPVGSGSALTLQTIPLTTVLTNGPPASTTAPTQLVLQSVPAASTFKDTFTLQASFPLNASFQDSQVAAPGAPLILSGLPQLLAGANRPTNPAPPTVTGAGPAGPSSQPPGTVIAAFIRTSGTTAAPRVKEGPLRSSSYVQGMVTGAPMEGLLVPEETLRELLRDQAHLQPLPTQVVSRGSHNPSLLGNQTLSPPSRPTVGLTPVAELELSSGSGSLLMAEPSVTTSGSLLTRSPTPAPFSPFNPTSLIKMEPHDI

In the case of AGCTAC, the binding signal (FEV) is reported as 1.23 fold enrichment (6-mer frequency, TF over GST control), the binding signal (ETV5) is reported as 1.21 fold enrichment (6-mer frequency, TF over GST control) and the binding signal (HSF1) is reported as 1.04 fold enrichment (6-mer frequency, TF over GST control). For the same sequence, the binding signal (SPIC) was 1.21 fold enrichment (6-mer frequency, TF over GST control), the binding signal (ELF4) was 1.12 fold enrichment (6-mer frequency, TF over GST control) and the binding signal (ELK4) was 1.25 fold enrichment (6-mer frequency, TF over GST control). For the same sequence, the binding signal (ETV2) was 1.03 fold enrichment (6-mer frequency, TF over GST control), the binding signal (ELF3) was 1.34 fold enrichment (6-mer frequency, TF over GST control) and the binding signal (CRX) was 1.04 fold enrichment (6-mer frequency, TF over GST control). For the same sequence, the binding signal (ETV1) was 1.21 fold enrichment (6-mer frequency, TF over GST control), the binding signal (ERF) was 1.25 fold enrichment (6-mer frequency, TF over GST control) and the binding signal (ETV3L) was 1.14 fold enrichment (6-mer frequency, TF over GST control). For the same sequence, the binding signal (ETS2) was 1.09 fold enrichment (6-mer frequency, TF over GST control), the binding signal (SPDEF) was 1.02 fold enrichment (6-mer frequency, TF over GST control) and the binding signal (ETV7) was 1.31 fold enrichment (6-mer frequency, TF over GST control). The binding signal (ELF5) was 1.18 fold enrichment (6-mer frequency, TF over GST control), the binding signal (ETV3) was 1.17 fold enrichment (6-mer frequency, TF over GST control) and the binding signal (ETV6) was 1.22 fold enrichment (6-mer frequency, TF over GST control).
